L929 necroptosis: inhibitors of zVAD-triggered necroptosis, primary screen, L929 cells; actives 0.38% (n = 220,000); L929 zVAD necroptosis rescue, ATP luminescence, 24 h; with zVAD 60 µM; viability rescue, % at 10 µM;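 active = activation, scaled between plate controls, above about 75%, limit read from the data; inactive = activation under that limit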
Bim-Mcl-1: inhibitors of Bim peptide binding to Mcl-1, primary screen, biochemical, bead-based flow cytometry, multiplex; Induced myeloid leukemia cell differentiation protein Mcl-1 (Homo sapiens), Q07820; Bim peptide-Mcl-1 binding; AID 1009, 2008; actives 0.1% (n = 190,000); inhibition, % at 10 µM; in the data active = inhibition above about 40%
Target sequence (Q07820 whole entry, looked up): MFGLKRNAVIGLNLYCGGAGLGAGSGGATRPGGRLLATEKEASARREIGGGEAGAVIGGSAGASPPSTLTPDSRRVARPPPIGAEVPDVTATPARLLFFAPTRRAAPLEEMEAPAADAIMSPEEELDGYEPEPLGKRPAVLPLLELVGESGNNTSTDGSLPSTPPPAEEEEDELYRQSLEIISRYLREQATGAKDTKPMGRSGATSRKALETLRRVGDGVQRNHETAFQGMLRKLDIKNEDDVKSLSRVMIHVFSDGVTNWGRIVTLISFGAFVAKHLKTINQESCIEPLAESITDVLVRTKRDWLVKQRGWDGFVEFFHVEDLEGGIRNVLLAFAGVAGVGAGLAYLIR
TNF necrop inh: inhibitors of TNF-alpha triggered necroptosis, primary screen, cell-based, Jurkat FADD-/-, single concentration; Jurkat FADD-/- TNF necroptosis rescue, ATP luminescence, 24 h; 0 = TNF only, 100 = no-TNF cells; activation (protection from cell death), % at 10 µM; actives 0.068% (n = 220,000);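 active = activation, meaning protection from cell death, of at least 50% relative to plate controls; inactive = activation below 50%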;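 also: necroptosis triggered by 40 ng/mL TNF-alpha added together with compound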
Mcl1-Noxa inh: Mcl-1/Noxa binding inhibitors, primary screen, biochemical, TR-FRET, 1536-well; Induced myeloid leukemia cell differentiation protein Mcl-1 (Homo sapiens), Q07820; TR-FRET Mcl-1/Noxa peptide binding, 2 h; inhibition, % at 21.7 µM; actives 1.5% (n = 220,000);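 active = compounds that cut the protein-peptide binding signal by more than 50% relative to plate controls in a single-dose test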;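 also: His-tagged Mcl-1 with rhodamine Noxa BH3 peptide and terbium anti-His antibody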
Mcl1 Bid PPI: Mcl-1/Bid binding inhibitors, primary screen, biochemical, TR-FRET, 1536-well; Induced myeloid leukemia cell differentiation protein Mcl-1 (Homo sapiens), Q07820; actives 0.97% (n = 220,000); inhibition, % at 21.7 µM; TR-FRET Mcl-1/Bid-Dy647 peptide binding;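 active = compounds that cut the binding signal by more than half at the single screening dose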;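 also: His-tagged Mcl-1 with europium anti-His antibody binding Bid BH3 peptide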
Calpain2 inh: inhibitors of pig calpain II, primary screen, biochemical, fluorogenic peptide substrate, 1536-well | actives 0.37% (n = 220,000) | AID 1236, 2008 | inhibition, % at 16 µM | purified calpain II, 30 min;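 active = inhibition above about 50%, limit read from the data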
A number is an active result; . = inactive; / = no result given. This is a sample that favours compounds with a hit; in the whole collection about 2.8% have one here.

SMILES | L929 necroptosis | Bim-Mcl-1 | TNF necrop inh | Mcl1-Noxa inh | Mcl1 Bid PPI | Calpain2 inh
CC(C)CC(NC(N)=O)C(=O)Nc1ccc(Oc2ccccc2)cc1 (centres undefined) | . | . | . | . | . | .
CCOc1ccsc1C(=O)OC | . | / | . | . | . | .
O=C(CNc1ccc2ccccc2c1)N/N=C/c1ccc([N+](=O)[O-])o1 | . | . | . | 70.5 | 64.6 | .
O=C(Cn1cnc2scc(-c3cccc([N+](=O)[O-])c3)c2c1=O)NCc1ccco1 | . | . | . | 67 | . | .
Cn1c(=O)c2ncn(CC(=O)Nc3cccc(-c4nc5ccccc5s4)c3)c2n(C)c1=O | . | . | . | 63.5 | . | .
Cn1c(CSCc2ccc(Cl)cc2)nnc1SCC(=O)Nc1nccs1 | . | . | . | . | . | .
COc1ccc(OC)c(/C=N/NC(=O)CN2CCSCC2)c1 | . | . | . | . | . | .
O=C(O)c1cnn2c(C(F)(F)F)cc(-c3ccco3)nc12 | . | . | . | . | 79 | .
O=C(CSc1nnc(-c2ccc(Br)cc2)o1)N1CCN(C(=O)c2ccco2)CC1 | . | . | . | . | . | .
Cc1ccc2nc(SC(C)C(=O)NC3CCCc4ccccc43)[nH]c2c1 (centres undefined) | . | . | . | . | 84.0 | .
O=C(O)c1cccc(-n2cccc2/C=C2\NC(=O)N(Cc3ccc(F)cc3)C2=O)c1 | . | . | . | . | . | .
COc1ccc(NC(=O)Nc2cnccn2)cc1 | . | / | . | . | . | .
CC(C)CC(c1nnnn1C1CCCC1)N1CCC(C(N)=O)CC1 (centres undefined) | . | . | . | . | . | 51.4
COc1cccc(C(=O)/C=C/Nc2ccc(S(=O)(=O)Nc3onc(C)c3C)cc2)c1 | . | 66.0 | . | . | . | .
CCCc1nc(SC)[nH]c(=O)c1C | . | / | . | . | . | .
COc1ccccc1Nc1nc(-c2sc(NC(=O)c3ccc([N+](=O)[O-])cc3)nc2C)cs1 | . | . | . | 86 | . | .
C#CCCCCCCC#CCN(C)C | / | . | . | . | 54.9 | .
CCOC(=O)c1c(NC(=O)CN(C)C)sc(C(=O)N(CC)CC)c1C | . | . | . | . | 70 | .
CCN(CC)C(=O)N1CCN(C)CC1 | / | . | / | . | 59 | .
COCCN1Cc2cccc(C(=O)Nc3cccc(C)c3C)c2C1=O | . | . | . | 90.4 | 91.4 | .
Cc1cc(C(=O)Nc2ccccc2N2CCCCC2)no1 | . | / | . | . | . | .
COc1ccc(NC(=O)/C=C/c2ccc(Br)o2)cn1 | . | . | . | 58.3 | . | .
BrC(=C\c1ccccc1)/C=N/N1CCN(c2ccccn2)CC1 | . | . | . | . | . | .
O=C(Nc1ccccc1)C1=C[C@@H](c2coc3ccccc3c2=O)C[C@@H](OCc2ccc(CO)cc2)O1 | . | . | . | . | . | .
O=C(CN1CCN(c2ccc(O)cc2)CC1)NC(=O)NCc1ccco1 | . | . | . | 51.6 | . | .
O=C1NC(=Nc2ccc(O)cc2)S/C1=C\C=C\c1ccco1 | . | / | . | 59.9 | . | .
CC(=O)C1=C(O)C(=O)N(c2nccs2)C1c1ccccc1 (centres undefined) | . | . | . | . | . | .
c1ccc(Nc2cccc3c(Nc4ccccc4)cccc23)cc1 | . | / | . | 51 | . | .
O=c1[nH]c2c(s1)C(c1cccnc1)C1C3CCC(C3)C1S2 (centres undefined) | . | / | . | . | . | .
O=C(NCCc1ccccn1)c1ccc(OC(F)F)cc1 | . | . | . | . | . | 89

Screens as filed in PubChem BioAssay.
